# MITF primary: blocks human microphthalmia-associated transcription factor | AID 1259374 | inhibition, % at 2.6 µM | actives 0.91% (n = 650,000) | O75030 | AlphaScreen MITF homodimerization, bead proximity signal; in the data active = inhibition above about 50%;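 also: 0% = vehicle wells with protein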
# Target sequence (O75030 whole entry, looked up): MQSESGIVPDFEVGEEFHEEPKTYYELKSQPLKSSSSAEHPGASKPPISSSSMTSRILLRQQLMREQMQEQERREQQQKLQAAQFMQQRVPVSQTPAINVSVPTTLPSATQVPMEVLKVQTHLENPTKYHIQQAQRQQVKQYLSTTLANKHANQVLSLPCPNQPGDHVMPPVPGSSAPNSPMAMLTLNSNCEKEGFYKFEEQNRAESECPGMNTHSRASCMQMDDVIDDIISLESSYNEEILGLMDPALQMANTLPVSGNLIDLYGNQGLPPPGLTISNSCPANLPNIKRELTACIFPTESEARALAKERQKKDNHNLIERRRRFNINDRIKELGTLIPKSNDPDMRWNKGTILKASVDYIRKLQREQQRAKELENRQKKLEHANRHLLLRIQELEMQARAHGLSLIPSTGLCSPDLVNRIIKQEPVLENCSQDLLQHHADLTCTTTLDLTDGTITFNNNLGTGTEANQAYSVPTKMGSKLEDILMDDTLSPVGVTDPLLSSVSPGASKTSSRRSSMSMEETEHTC
# TEAD-YAP inh: TEAD-YAP interaction inhibition. HEK-TIYL cells, TEAD-Gal4/YAP UAS-luciferase luminescence. actives 1.4% (n = 640,000). inhibition, % at 9.12 µM. AID 1259422; in the data active = inhibition above about 32%;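 also: 0% = median of test compound wells and 100% = reference inhibitor wells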
# FBW7 act: human FBW7 E3 ligase activation, primary screen; Q969H0; AlphaScreen FBW7–phospho-cyclin E peptide binding, activator screen; normalized activity (activation), % at 26.1 µM; actives 0.13% (n = 650,000); AID 1259310; in the data active = normalized activity above about 1.9%;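 also: purified mutant Fbw7 with reduced substrate affinity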
# GPR151 ag: human GPR151 activation; Q8TDV0; PathHunter beta-arrestin GPR151 cells, luminescence; activation, % at 11.2 µM; actives 1% (n = 650,000); in the data active = activation above about 4.9%;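 also: 0% = median of compound wells and 100% = cells with positive control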
# Numbers without * were called inactive. Most compounds without a hit are left out; they make up all but 3.4% or so of the library.
SMILES,MITF primary,TEAD-YAP inh,FBW7 act,GPR151 ag
COc1ccc(C(=O)CSc2nnc3ncccn23)cc1,1.9,-31.7,0.0,-0.1
Cc1cc2c(cc1C)-c1c(ssc1=Nc1ccc(F)cc1)C(C)(C)N2,-18.9,2.1,-0.3,1.3
CCOCc1cc(CN2CCN(c3ccccc3)CC2)c(O)c2ncccc12,95.3*,58.9*,-1.3,1.5
CCN1C(=O)/C(=C\c2ccc(C(=O)O)cc2)C(C(=O)OC)=C1C,2.6,3.0,0.2,-1.3
CC(=O)c1ccc(NC(=O)c2cnn3ccccc23)cc1,3.2,91.5*,-0.1,-5.4
Cc1ccc(C(=O)/C=C/Nc2ccccc2C(N)=O)cc1,-2.6,55.6*,0.0,-5.1
COc1cc(/C=N/NC(=O)CN2CC(c3ccccc3)CC2=O)cc2sc(=O)oc12 (stereo not given),0.1,4.9,-0.5,0.5
NC(=O)/C(=C/c1cccc([N+](=O)[O-])c1)NC(=O)c1cccc(Br)c1,3.1,13.9,0.0,-0.7
O=C(CN1CCN(c2ncccn2)CC1)NCC1CCCO1 (stereo not given),9.5,8.0,0.3,0.1
COc1ccc(C(c2ccc3cccnc3c2O)N2CCOCC2)cc1 (stereo not given),18.3,80.0*,-0.5,-0.8
O=C(NNc1nc(N2CCOCC2)nc(N2CCCOC2)n1)c1ccc([N+](=O)[O-])cc1,0.5,5.8,-0.1,-0.9
Cc1ccc(C(=O)NCc2ccccc2)o1,10.0,3.4,0.1,0.4
O=C(Cc1ccccc1)N/N=C/c1ccccn1,2.1,-16.6,-0.2,-0.5
CCC(C)(C)NC(=O)c1ccc(N(C)C)cc1,-12.5,-24.5,-0.1,-2.0
CCOc1ccccc1N(C)C(=O)Cc1c(C(=O)O)[nH]c2ccccc12,-4.4,8.8,-0.1,0.7
Cc1cc(C(=O)Nc2cccnc2)sc1-c1ccccc1,-2.6,-71.9,0.0,-0.7
COc1cc(/C=N/NC(=O)COc2ccc(C)cc2C)ccc1O,-13.5,-7.5,1.9*,-0.4
CC(C)CCn1c(SCc2c(F)cccc2Cl)nc2c1c(=O)[nH]c(=O)n2C,10.7,8.4,0.6,-0.4
COc1ccc(NC(=O)CN(C)S(=O)(=O)c2cccc3cnccc23)cc1OC,27.2,42.1*,-0.1,0.3
CCN(CC)CCCNc1nc2ccccc2c2nc(-c3cccnc3)nn12,11.7,48.7*,0.2,-0.4
COc1ccc(-c2cc3cccc(OC)c3oc2=O)cc1,-17.7,71.4*,0.3,-7.4
CCOC(=O)c1c(-c2ccc(OC)cc2)csc1NC(=O)CCCC(=O)O,-4.8,7.1,0.1,-0.4
COc1ccc(/C=C/C(=O)Nc2scc(-c3ccc(Br)cc3)c2C(=O)O)cc1,-4.3,62.5*,0.0,-0.7
COc1cc(C(=O)Nc2nc(-c3ccc(C)cc3C)cs2)cc(OC)c1OC,4.0,32.3*,-0.1,1.0
COc1ccc(-c2cnnc(NCCCn3ccnc3)n2)cc1,1.2,32.3*,0.0,-0.1
SMILES,MITF primary,TEAD-YAP inh,FBW7 act,GPR151 ag
O=C(NCc1ccncc1)c1ccc2cncc(-c3cc4ccccc4o3)c2n1,-2.6,31.7,-0.2,-0.2
CCC(C)(C)c1ccc(OCCOCC[n+]2ccccc2)c(C(C)(C)CC)c1,1.5,77.2*,0.2,3.3
Cn1cc(CN[C@H]2C[C@H]3C(=O)N[C@@H](CO)C(=O)N3C2)c(-c2ccccc2)n1,-9.0,-5.7,0.0,0.8
COc1cc(/C=C(\C#N)C(N)=S)ccc1O,8.8,9.4,0.1,0.4
Cc1ccc(-n2nc3c(c2NC(=O)c2cc([N+](=O)[O-])ccc2Cl)CSC3)cc1,5.3,62.8*,-0.1,-0.5
O=C(Nc1noc2ccccc12)c1ccco1,16.8,-21.2,0.0,-5.3
COc1ccc(-c2cncc3ccc(C(=O)NCc4ccccc4OC)nc23)cc1,12.2,49.6*,-0.1,0.1
C=CCCCC1SCCCS1,13.0,5.4,0.1,0.3
Nc1nonc1C(=O)N/N=C/c1ccccc1O,62.6*,2.5,-0.3,-3.0
NC(=O)/C=C/C(=O)Nc1cccc(C(F)(F)F)c1,11.1,43.3*,0.1,0.0
Cc1cc(N2CCN(c3ccccc3)CC2)nc(NCc2ccccc2)n1,2.6,11.8,-0.3,0.2
Cc1nc2ccccn2c1C(=O)NC1CCCc2ccccc21 (stereo not given),0.9,39.6*,-0.1,1.9
CC(C)n1cnc2c(NC3CCN(Cc4ccccc4)CC3)nc(Nc3ccncc3)nc21,-10.1,68.6*,-0.1,-0.7
O=C(/C=C/c1ccccc1Cl)Nc1ccc2c(c1)C(=O)NC2=O,15.6,1.7,0.3,0.3
COc1ccc2c(c1)CC(c1nc(Nc3cn[nH]c3)c3ccccc3n1)CO2 (stereo not given),6.9,-11.1,0.0,0.7
CCOc1ccc(-c2cc(C(=O)N/N=C/c3ccccn3)[nH]n2)cc1,21.2,33.8*,0.0,1.5
COc1ccccc1CN1CCNC(=O)C1CC(=O)NCCN1CCCCC1 (stereo not given),-10.4,-3.1,-0.1,0.0
CN1CCN(c2ccc(-c3nc(NC4CC4)c4ncn(-c5ccsc5)c4n3)cc2)CC1,5.0,48.6*,-0.2,0.7
CC1CCN(c2nc(-c3ccc(C(C)(C)C)cc3)nc3ccccc23)CC1,-2.5,49.4*,0.1,-0.3
COc1ccc2nc(NC(=O)c3sc4nc(C)ccc4c3N)sc2c1,-2.3,39.0*,0.0,-1.1
Cc1cc(NC(c2cccc([N+](=O)[O-])c2)c2ccc3cccnc3c2O)no1 (stereo not given),7.5,86.3*,-1.1,0.7
O=c1c(CN2CCN(c3cccc(Cl)c3)CC2)coc2ccccc12,53.1*,43.2*,-0.1,0.4
CCCCn1c(=S)[nH]c2ccccc21,2.7,6.1,2.0*,2.2
O=C(Cn1cncn1)N/N=C/c1cc(Br)ccc1O,57.2*,16.7,-1.3,-0.6
CCOC(=O)c1c(C)[nH]c(C(=O)N/N=C\c2ccc([N+](=O)[O-])cc2)c1C,4.7,41.4*,0.1,-0.7
SMILES,MITF primary,TEAD-YAP inh,FBW7 act,GPR151 ag
Cc1ccc2[nH]c3nc4ccccc4nc3c2c1,-12.1,-12.8,0.0,-5.2
COc1ccc(-c2cn3ccccc3n2)cc1,4.7,66.3*,-0.1,-8.9
CCOc1ccc(N2C(=O)/C(=C\C(C)=C\c3ccccc3)S(=O)(=O)C2c2cccc([N+](=O)[O-])c2)cc1 (stereo not given),3.4,6.6,0.0,-0.3
CCOc1ccc(CN2CCC(C(=O)NCC3CCCO3)CC2)cc1 (stereo not given),35.5,-3.2,0.0,-0.1
O=C(Nc1cccc(O)c1)c1ccc(Oc2ccccc2)cc1,-0.9,92.9*,0.0,-0.3
COC(=O)c1ccc(C)c(NS(=O)(=O)c2ccc3ccccc3c2)c1,-2.7,53.2*,-0.2,0.6
CNC(=O)CCS(=O)(=O)Cc1ccccc1C,20.7,-1.3,0.1,0.0
CCCOc1ccc(/C(O)=C2/C(=O)C(=O)N(CCN(C)C)C2c2ccc(F)cc2)c(C)c1 (stereo not given),11.4,8.5,0.8,-0.6
O=C(O)c1cc2c3c(c1)C1CC=CC1C(c1ccc(Br)cc1)N3CC1CC=CC21 (stereo not given),71.6*,-5.5,-0.1,-1.3
COc1ccc(N=CC2=C(O)c3ccccc3C2=O)cc1,14.6,42.7*,0.0,-3.5
Cn1cnc2c(Nc3ccc(Br)cc3)nccc21,10.3,-41.7,-0.2,-1.1

# Assay outcomes (PubChem BioAssay)
